Out of some 310,000 compounds screened, about 14,000 (4.5%) showed an effect of 50% or more. Effects have a minus sign here. This excerpt belongs to a sample that is enriched for strong results.
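Note: peak tail current of the secondary pulse compared with the same well before compound.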

Chain of human ether-à-go-go-related gene (hERG) potassium channel (Q12809 whole entry, looked up): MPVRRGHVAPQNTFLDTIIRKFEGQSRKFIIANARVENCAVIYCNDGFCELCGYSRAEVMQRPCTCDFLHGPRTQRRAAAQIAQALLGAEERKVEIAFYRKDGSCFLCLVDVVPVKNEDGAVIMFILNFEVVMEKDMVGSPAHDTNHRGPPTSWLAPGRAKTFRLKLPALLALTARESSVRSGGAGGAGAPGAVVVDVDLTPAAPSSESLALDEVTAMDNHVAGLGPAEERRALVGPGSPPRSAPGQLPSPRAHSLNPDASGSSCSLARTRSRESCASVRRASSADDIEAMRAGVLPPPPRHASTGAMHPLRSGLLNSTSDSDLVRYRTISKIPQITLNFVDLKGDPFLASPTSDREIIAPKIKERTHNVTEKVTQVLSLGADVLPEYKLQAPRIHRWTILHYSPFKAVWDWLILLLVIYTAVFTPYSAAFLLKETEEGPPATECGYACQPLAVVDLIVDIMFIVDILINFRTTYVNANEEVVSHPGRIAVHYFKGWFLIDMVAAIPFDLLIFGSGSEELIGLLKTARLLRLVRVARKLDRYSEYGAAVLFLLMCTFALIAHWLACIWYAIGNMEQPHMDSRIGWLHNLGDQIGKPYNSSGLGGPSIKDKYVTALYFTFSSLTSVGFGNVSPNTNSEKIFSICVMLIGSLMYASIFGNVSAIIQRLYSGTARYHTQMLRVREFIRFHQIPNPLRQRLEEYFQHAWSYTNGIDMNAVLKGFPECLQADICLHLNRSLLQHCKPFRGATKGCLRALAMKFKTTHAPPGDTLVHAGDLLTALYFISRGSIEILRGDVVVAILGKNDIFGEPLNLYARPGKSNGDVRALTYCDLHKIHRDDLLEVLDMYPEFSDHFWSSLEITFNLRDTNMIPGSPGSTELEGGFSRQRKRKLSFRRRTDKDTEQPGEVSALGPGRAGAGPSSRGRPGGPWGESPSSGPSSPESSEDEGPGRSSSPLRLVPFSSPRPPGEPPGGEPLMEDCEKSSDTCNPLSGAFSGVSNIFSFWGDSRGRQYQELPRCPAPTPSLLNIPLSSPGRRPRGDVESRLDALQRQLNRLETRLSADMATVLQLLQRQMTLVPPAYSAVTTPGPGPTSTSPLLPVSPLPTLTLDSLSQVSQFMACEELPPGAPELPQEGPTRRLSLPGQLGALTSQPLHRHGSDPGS

This experiment has as its target human ether-à-go-go-related gene (hERG) potassium channel (human, UniProt Q12809). Put plainly: primary screen, population patch clamp on CHO cells stably expressing hERG; higher = less effect of the substance.
For the compound `Cc1ccc(-c2nn3c(C)nnc3c3ccccc23)cc1S(=O)(=O)NCc1ccccc1`, the “hERG current change (%, negative = inhibition) at 10uM” value is listed as -29.5%.
Next, `N/C(=N\OC(=O)c1ccccc1Cl)c1ccccc1`: -16.2%; `N#CC(C#N)=Cc1ccc(N2CCOCC2)cc1`: -10.7%.
Next, `O=C(NCCS(=O)(=O)N1CCN(c2ccc(F)cc2)CC1)c1ccco1`: -62.2%; `CC(=O)c1ccc(S(=O)(=O)Nc2ccc(-n3cnnn3)cc2)cc1`: -6.16%.
As to `COc1ccc(C2=C(C=Nc3c(C)n(C)n(-c4ccccc4)c3=O)C(c3ccccc3C)c3ccccc3O2)cc1OC` (stereo not shown), the “hERG current change (%, negative = inhibition) at 10uM” value is listed as 11.7%.
The figure for `CCN1CCN(c2oc(COc3ccc(-c4ccccc4)cc3)nc2C#N)CC1` is -55.8%; for `COc1ccc(OC)c(NC(=O)Cc2coc3ccc4ccccc4c23)c1` it is 0.772%.
Next, `CN1CCN(CC(=O)Nc2cccc([N+](=O)[O-])c2)CC1`: 3.24%; `Cc1ccc(C(=O)NCCN2C3=NC[C@H](C)N3C[C@H]2Cc2ccc(O)cc2)cc1Br`: -8.85%; `Cc1cccc(-c2nc(CSCC(=O)N3CCN(c4ccccn4)CC3)c(C)o2)c1`: -41.2%.
Consider `COc1ccc2c(COC(=O)CNS(=O)(=O)c3ccc(C)c(C)c3)cc(=O)oc2c1`, for which the “hERG current change (%, negative = inhibition) at 10uM” value was -57.7%.
The figure for `CC(C)n1cc(CN2CCCC(C(=O)Nc3ccccc3Oc3cccnc3)C2)cn1` (stereo not shown) is -42.4%; for `CCc1cc(=O)[nH]c(SCCC(F)=C(F)F)n1` it is 27.7%; for `COC(=O)C1=C(C(=O)OC)SC2(S1)C(C(=O)OC)=C(C(=O)OC)SC1=C2c2cc(C)ccc2NC1(C)C` it is 14.3%.
The figure for `COc1ccc2nc(NC(=O)CSc3nnc4n3C(C)(C)Cc3ccccc3-4)sc2c1` is 0.248%.
As to `C/C(Cn1nc([N+](=O)[O-])cc1C)=N\NC(=O)COc1ccc(Cl)cc1Cl`, the “hERG current change (%, negative = inhibition) at 10uM” value was -66.3%.
The figure for `COc1cccc2sc(=NC(=O)CCS(=O)(=O)c3ccc(C)cc3)n(C)c12` is 8.32%; for `O=C(C1CCC(CNS(=O)(=O)c2cccc3nsnc23)CC1)N1CCN(c2ccccn2)CC1` (stereo not shown) it is -53.9%; for `Cn1nc(-c2ccc(Cl)cc2)c2cc(C(=O)N3CCN(C(=O)c4ccco4)CC3)sc21` it is -20.7%.
For the compound `Cl.OC(CCCN1CCCCC1)(c1ccccc1)c1ccccc1`, the “hERG current change (%, negative = inhibition) at 10uM” value is listed as -44%.
With `CC(=O)N1CCN(Cc2ccc(Br)s2)CC1`, the “hERG current change (%, negative = inhibition) at 10uM” value is listed as -2.46%.
Next, `O=C(OCCN1CCN(C2=NS(=O)(=O)c3ccccc32)CC1)c1ccccc1F`: -16.9%; `Cc1ccc2nc(C3CCN(CC(=O)Nc4ccc5c(c4)OCCO5)CC3)[nH]c2c1`: -50.6%.
Turning to `COc1ccccc1CN1CCC(n2nccc2NC(=O)CCc2ccccc2)CC1`, the “hERG current change (%, negative = inhibition) at 10uM” value is given as -23.9%.
With `c1cncc(-c2cn(C[C@H]3CC[C@@H]([C@@H]4CC[C@H](Cn5cc(-c6cccnc6)nn5)O4)O3)nn2)c1`, the “hERG current change (%, negative = inhibition) at 10uM” value is reported as -58.5%.
`O=C1C=C(c2ccc(-c3ccccc3)cc2)C[C@@H](c2ccc(F)cc2)C1`: the “hERG current change (%, negative = inhibition) at 10uM” value was 6.67%.
Next, `O=C(CN1CCN(Cc2ccc(F)cc2)CC1)Nc1nc2ccccc2s1`: -69.3%.
`CCOC(=O)N1CCC(N2C(=O)c3ccccc3C2Nc2ccc(S(=O)(=O)N3CCOCC3)cc2)CC1` (stereo not shown): the “hERG current change (%, negative = inhibition) at 10uM” value worked out at -16.7%.
Next, `CNC(=S)N(Cc1ccc(OC)cc1)Cc1cc2ccc(C)cc2[nH]c1=O`: 14%; `Cc1ccc(C2CC2C(=O)NNC(=S)Nc2cccc(Cl)c2)cc1` (stereo not shown): -4.44%; `CCN(Cc1ccccc1)CC(O)COC(c1ccc(OC)cc1)c1ccc(OC)cc1` (stereo not shown): -75.1%.
Next, `CN(C)CCN(Cc1cc2cc3c(cc2[nH]c1=O)OCO3)C(=S)NCc1ccco1`: -11.4%.
On to `CC(C)CCNC(=O)c1cc([N+](=O)[O-])ccc1N1CCOCC1`, for which the “hERG current change (%, negative = inhibition) at 10uM” value is reported as -17.1%.
Next, `COc1ccccc1N1CCN(C(=O)CCCN2C(=O)c3cccc4cccc(c34)C2=O)CC1.Cl`: -70.9%.
Take `COc1ccc(NC(=O)CC(C)CC(=O)NCc2ccccc2)c(OC)c1` (stereo not shown): the “hERG current change (%, negative = inhibition) at 10uM” value worked out at -0.642%.
Next, `O=C(NCCCN1CCCC1)c1cc2c(Cl)nc3ccccc3c2s1`: -13.9%; `O=C(O)CSc1ccc2nnc(-c3cccnc3)n2n1`: 12.2%; `CCN1CCN(c2ccc(S(=O)(=O)N3CCCCC3)cc2NC(=O)Cc2ccccc2)CC1`: -33.5%.
Next, `CC(C)c1ccc(OCC(=O)N2CCN(C(=O)c3ccco3)CC2)cc1`: -49.1%; `CN(Cc1ccccc1)c1cc(Cl)nc(N)n1`: -1.61%; `COc1ccc(CNC(=S)Nc2ccc3nc(N4CCN(C)CC4)cc(C)c3c2)cc1`: -51.1%.
Next, `COCC(C)OC(=O)/C(C#N)=C\c1coc2ccc(C)cc2c1=O` (stereo not shown): -20.9%; `COc1ccc2c(C)c(CCC(=O)NCCCN3CCCC3=O)c(=O)oc2c1C`: 1.56%; `CCc1cccc(NC(=O)c2cccc3c2C(=O)N(CC2CCCO2)C3)c1` (stereo not shown): -72.2%.
For the compound `CNC(=S)N/N=C/c1cn(Cc2ccc(F)cc2)c2ccccc12`, the “hERG current change (%, negative = inhibition) at 10uM” value worked out at -4.59%.
